# Data: PubChem BioAssay AID602250 (The Scripps Research Institute Molecular Screening Center, 2012)
# About 2,200 (0.61%) of roughly 360,000 compounds were called active. What follows is part of a selection rich in actives, with near analogues and random picks from the rest. Unmarked numbers belong to inactive results.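 The calls were made as follows: active = inhibition above a per-plate cutoff, the plate's mean sample inhibition plus 3 SD (cut at about 24% in these data); inactive = the rest.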
# Experiment: nonselective inhibitors of ATP calcium response in CHO-K1, primary screen, counter-screen for M1 antagonist project, cell-based, Fluo-8 calcium fluorescence, full deck, 1536-well (AID 602250);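 also: 0% = DMSO plus EC80 ATP and 100% = DMSO alone without ATP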
# Settings: CHO-K1 parental, ATP-induced calcium, Fluo-8 fluorescence; at 3 µM; active compounds read high
row,Compound,inhibition
1,Clc1cc(NC2CCCCC2)ncn1,0.49%
2,O=C(Nc1ccc([N+](=O)[O-])cc1)OCCc1ccccn1,-2.63%
3,CCCCC(=O)NNC(=S)NC(=O)C(c1ccccc1)c1ccccc1,61.1% (active)
4,CCNC(=S)NNC(=O)C1CCN(Cc2ccccc2)CC1,-12.2%
5,Cc1cccn2c(=O)c3cc(C(=O)NCCN4CCOCC4)c(=N)n(Cc4cccnc4)c3nc12,6.02%
6,CN(c1ccccc1)S(=O)(=O)c1ccc(Cl)c(C(=O)OCC(N)=O)c1,4.64%
7,CCc1ccccc1NC(=O)c1ccc2c(c1)CCN2S(C)(=O)=O,4.89%
8,Cc1cccc(C)c1Nc1nnc(SCC(=O)NCCCN2CCCC2=O)s1,-7.35%
9,Cc1cccc2cc3c(N)c(C(=O)N4CCCc5ccccc54)sc3nc12,13.5%
10,CCSc1nc2c(c(=O)[nH]1)C(c1cccnc1)C(C(=O)OC(C)C)=C(C)N2 (stereo unspecified),25.5% (active)
11,O=C(NCC1CCCO1)c1cc2c([nH]c3ccccc32)c(-c2ccc(F)cc2)n1 (stereo unspecified),31.3% (active)
12,CC1=C(C(=O)NC2CC(C)(C)Cc3c2cnn3-c2ccc(C)cc2)OCCO1 (stereo unspecified),-1.6%
13,Cc1c(NC(=O)Nc2ccccc2Cl)sc(=S)n1C,24.7% (active)
14,CN(C)C(CNC(=O)c1cc2ccccc2o1)c1ccccc1 (stereo unspecified),-1.56%
15,CCN(CC)CCn1c2c(c(SCC(=O)Nc3ccc(C(C)C)cc3)nc1=O)CCC2,-0.47%
16,CC(C)OCCCNC(=O)c1ccc(C2SCC(=O)N2Cc2ccco2)cc1 (stereo unspecified),-4.67%
17,O=C(NN1C(=O)C2CCCCC2C1=O)c1ccco1 (stereo unspecified),-4.97%
18,COc1ccc(-c2cc(C(=O)N(C)Cc3ccc(OC)c(OC)c3OC)c3ccccc3n2)cc1OC,26.8% (active)
19,CCNC(=S)NCC,-17.7%
20,N#Cc1cc([N+](=O)[O-])ccc1NCC1CCCO1 (stereo unspecified),-8.37%
21,COc1ccc(-c2nn(C)c(=O)c3ccccc23)cc1CNC(=O)C1CCCCC1,3.7%
22,COC(=O)C1=C(N)Oc2cc(C)oc(=O)c2C1c1cccnc1 (stereo unspecified),-3.67%
23,Cc1c(NC(=O)CSCc2ccccc2)cccc1C(=O)O,-4.2%
24,CCn1c(CNC(=O)c2cc(OC)c(OC)c(OC)c2)cc2cc(C)ccc21,36.1% (active)

row,Compound,inhibition
1,CCNC(=O)c1cc2c(c(-c3cccc(-c4cncnc4)c3)n1)[C@H](CCO)N(C(C)=O)C2,-11.6%
2,CC(OC(=O)CCC(=O)c1ccccc1)C(=O)Nc1ccc(F)cc1 (stereo unspecified),1.59%
3,Cc1ccc(NC(=O)c2sccc2C)cc1[N+](=O)[O-],-7.01%
4,O=C(Cc1ccc(S(=O)(=O)N2CCOCC2)s1)N1CCN(c2ccc(C(F)(F)F)cc2[N+](=O)[O-])CC1,5.21%
5,O=C1C=CN2CCCC2CC1 (stereo unspecified),-0.95%
6,CC(C)(C)NC(=O)Cn1nnc(-c2ccccc2Cl)n1,-23%
7,COc1ccc(N2CCN(C(=S)Nc3ccc(S(N)(=O)=O)cc3)CC2)cc1,-21.9%
8,CCOC(=O)C1=CC[C@@H](c2ccncc2)N(S(=O)(=O)c2ccc(C)cc2)C1,25.1% (active)
9,COc1cc(O)c2c(=O)c3c(O)c(O)ccc3oc2c1OC,-9.49%
10,O=C(COC(=O)C1(c2ccc(F)cc2)CCCC1)N1CCNC1=O,-20.1%
11,COCCCN(C(=O)Cn1ncc2c(=O)oc3ccc(C)cc3c21)C(C)c1ccncc1 (stereo unspecified),-9.26%
12,O=C1OC(Cc2ccccc2)C(c2ccccc2)C1=O (stereo unspecified),-2.69%
13,Cc1ccc(S(=O)(=O)c2ccc(Cl)cc2)cc1S(=O)(=O)NC(C(=O)O)C(C)C (stereo unspecified),-0.98%
14,FC(F)(F)Oc1ccc(NC(=S)NCc2ccccc2)cc1,26.5% (active)
15,CC1(C)CC(=O)C2=C(C1)N=C1SCCC(=O)N1C2c1ccc(C(F)(F)F)cc1 (stereo unspecified),-16.7%
16,O=C(NCC(=O)N1CCN(c2ncc(C(F)(F)F)cc2Cl)CC1)c1ccc(Br)o1,-11.5%
17,O=C(CC(O)(C(F)(F)F)C(F)(F)F)Nc1ccc(Cl)c(Cl)c1,42.9% (active)
18,Cc1ccccc1C1=NC(C(F)(F)F)(C(F)(F)F)c2c(n(-c3ccc(F)cc3)c(=O)[nH]c2=O)N1,-9.81%
19,CCN(CC)CCn1c2c(c(SCC(=O)Nc3nc4ccccc4s3)nc1=O)CCCC2,28.3% (active)
20,COc1ccccc1-n1c(C)nc2cc(C(=O)NCc3ccc4c(c3)OCO4)ccc21,-1.86%
21,CCOC(=O)COc1cc(OCC(=O)OCC)c2c(=O)cc(-c3ccccc3)oc2c1,-13.4%
22,COc1ccc(C(=O)N2CCCC(C(=O)c3ccccc3OC)C2)cc1OC (stereo unspecified),36.9% (active)
23,COc1ccccc1CNC(=O)c1cc(-c2cc(Cl)ccc2C)n[nH]1,-17.7%
24,COc1cc(OC)cc(C(=O)NC(=S)N2CCN(c3ccc(C(F)(F)F)cc3[N+](=O)[O-])CC2)c1,5.86%

row,Compound,inhibition
1,CC(=O)c1cccc(S(=O)(=O)N2CCC(n3nnc4cc(F)ccc43)CC2)c1,-5.37%
2,Cc1ccc(N(CCC(=O)O)S(=O)(=O)c2cccc(C(F)(F)F)c2)cc1,3.61%
3,O=[N+]([O-])c1ccc2c(c1)C(O)n1nc(-c3ccccc3)nc1S2 (stereo unspecified),-21.9%
4,O=C(Nc1ccc(OCCO)cc1)c1csc([C@H]2C[C@H](O)[C@@H](CO)O2)n1,25.4% (active)
5,Cc1ccc(Nc2nc(CSc3nnnn3-c3ccccc3)cc(=O)[nH]2)cc1,2%
6,Cc1ccccc1CSCCNC(=O)c1ccc(N(C)S(=O)(=O)c2ccccc2)cc1,-7.28%
7,O=C(Nc1cccc(Cl)c1)OCc1ccccn1,25.6% (active)
8,COc1cc(/C=C(\C#N)C(=O)Nc2ccc3ccccc3c2)c([N+](=O)[O-])cc1OC,0.2%
9,COc1ccc(NS(=O)(=O)c2ccc(Oc3c(C#N)cccc3C#N)cc2)cc1,49.1% (active)
10,Cc1ccc(-n2nc3c(=O)n(C(C)C(=O)NCc4ccc5c(c4)OCO5)nc(C)c3c2C)cc1 (stereo unspecified),-17.4%
11,COc1ccccc1C(=O)Nc1cccc(C(=O)N2CCOCC2)c1,-9.07%
12,O=C(CSc1nnnn1-c1ccc2c(c1)CCC2)Nc1ccc2c(c1)OCCO2,16.9%
13,Cc1ccc(CNC(=O)CCNS(=O)(=O)c2cccc3nonc23)cc1,-10.2%
14,CCS(=O)(=O)c1ccc(C(=O)NC)c(Cl)c1Cl,-11.1%
15,O=C(Nc1cccc(Cl)c1)Nc1ccccc1NS(=O)(=O)c1cccs1,36.7% (active)
16,Cc1cc(NC(=O)Nc2c[nH]c(=O)[nH]c2=O)ccc1Br,-4.71%
17,CCN(CC(=O)NCc1cccs1)C(=O)/C=C/c1ccc(C)cc1,-10.9%
18,CCOC(=O)C1CCN(C(=O)c2ccc3c(=O)n4nc(Nc5ccccc5CC)sc4nc3c2)CC1,-9.89%
19,O=C(CSc1nnc2ccc(-c3ccncc3)nn12)N1CCCCC1,-8.71%
20,CCCc1nc2ccccc2c(C(=O)OCc2nnc(-c3cc(OC)c(OC)c(OC)c3)o2)c1CC,1.5%
21,CCOC(=O)C1=CCC(c2ccc(F)cc2)N(S(=O)(=O)c2ccc(C)cc2)C1 (stereo unspecified),31.3% (active)
22,COc1ccc(CCNc2ncnc3nc[nH]c23)cc1OC,10.8%
23,Cc1ccc(S(=O)(=O)N(Cc2ccc(Cl)cc2)c2ccccc2C(=O)NCc2cccnc2)cc1,22.6%
